This is an account of results in PubChem BioAssay AID448 (National Center for Advancing Translational Sciences (NCATS), 2006).

About 45 (0.07%) of roughly 65,000 compounds were called active. Calls follow the shape of the full dose curve. Not all results are given here.
Potency is read from the fitted curve at half-maximal effect.

The subject of the test is Schistosoma mansoni peroxiredoxin 2 (Prx2). Description: Schistosoma Mansoni Peroxiredoxins (Prx2). The note with it: S. mansoni Prx2 activity coupled to TGR/GSH (TGR is thioredoxin glutathione reductase), NADPH fluorescence loss, qHTS. The source says:
NIH Molecular Libraries Screening Centers Network [MLSCN]
NIH Chemical Genomics Center [NCGC]
David Williams [Illinois State University]
Schistosoma mansoni, a causative agent of schistosomiasis, resides in the bloodstream of their host up to 30 years without being eliminated by the host immune attack. One proposed survival mechanism is the production of an antioxidant "firewall" that neutralizes the oxidative assault of the host's immune attack. Schistosoma mansoni peroxiredoxins (Prx) are important parasite antioxidant proteins that play a crucial role in redox balance mechanisms. […] First, the proteins are essential for the parasite survival. […] Third, the protein(s) is amenable for study at the molecular level and can be produced in bacteria in large quantities, in soluble and active form. Inhibition of Prx activity was screened in a coupled-enzyme format with reducing equivalents being transferred from NADPH to […] intermediate via thioredoxin/glutathione reductase (TGR)-catalyzed reaction, then from thioredoxin to hydrogen peroxide via Prx-catalyzed electron transfer. A decrease in the fluorescence intensity of NADPH was used to measure the enzyme activity. Purified S. mansoni TGR and Prx were provided by Professor David L. Williams, Illinois State University.
NCGC Assay Protocol Summary:
100 mM phosphate buffer, pH 7.4, 10 mM EDTA, 0.01% Tween-20.
100 uM NADPH/25 nM TGR/700 uM GSH/50 nM Prx2 mixture in columns 1, 2, 5-48. Titration of control potassium antimonyl tartrate (PAT, from 1 mM, then 1:5) pin-transferred to lower half of column 2. Column 1 and upper half of column 2 are neutral (100% activity).
Three uL of reagents were dispensed to 1536-well Greiner black plates. Compounds and controls (20 nL) were transferred via Kalypsys PinTool. The plates were incubated for 15 min at room temperature, and then a 1 uL aliquot of 400 uM NADPH/700 uM GSH was added, immediately followed by a 1uL aliquot of 2.5 mM H2O2 (to start the reaction). The plate was transferred to ViewLux (Perkin-Elmer) High-throughput CCD imager where kinetic measurements (every 30 sec, for a total of 8 min) of NADPH fluorescence were taken using 365 nm excitation/450 nm emission filter set. During dispense, enzyme-containing reagent bottles were kept submerged into 4 deg C water bath to minimize degradation.
Keywords: NIH Roadmap, MLSCN, MLI, MLSMR, David Williams, Peroxyredoxin, Schistosoma mansoni, prx2, prx, , qHTS, NCGC
For orientation: Quantitative high-throughput screening tests each substance at several concentrations.
`Oc1ccc2ccccc2c1C=NCc1c(O)ccc2ccccc12`: the Potency was > 57 µM (inactive).

In the case of `CC(C)(O)[C@H]1[C@H]2OC(=O)[C@@H]1[C@]1(O)C[C@H]3O[C@]34C(=O)O[C@H]2[C@]14C`, the Potency is > 25.6 µM (inactive).

With `CC(C)[C@H](CO)Nc1nc(Nc2cc(N)cc(Cl)c2)c2ncn(C(C)C)c2n1`, the Potency was > 57 µM (inactive).

Take `O=c1[nH]c(=O)n([C@H]2C[C@H](O)[C@H](CO)O2)cc1Br`: the Potency is > 57 µM (inactive).

Turning to `COc1cccc(Cn2c(=O)c(CCc3ccccc3)nc3cnc(N(C)C)nc32)c1`, the Potency is > 11.4 µM (inactive).

Turning to `COc1ccccc1CNc1ncncc1-c1cccnc1`, the Potency was > 57 µM (inactive).

As for `COc1ccc(NC(=O)N2CC3(CCN(C(C)=O)CC3)C2)cc1`, the Potency is > 57 µM (inactive).

Consider `Cc1ccccc1-c1nc(N(C)Cc2ccco2)c2ccccc2n1`, for which the Potency was > 57 µM (inactive).

Regarding `O=C(c1cc(C(F)(F)F)cc(C(F)(F)F)c1)N1CCC2(CCCN(Cc3ccncc3)C2)CC1`, the Potency is > 57 µM (inactive).

For the compound `C[C@H](CCC(=O)NCC(=O)O)[C@H]1CC[C@H]2[C@H]3[C@@H](C[C@@H](O)[C@]12C)[C@]1(C)CC[C@H](O)C[C@@H]1C[C@@H]3O`, the Potency was > 57 µM (inactive).

For `Cc1nc2cnc(Nc3ccccc3)nc2n(C[C@H]2CCCO2)c1=O`, the Potency was > 57 µM (inactive).

Take `CC[N+](C)(CC)CCC[n+]1c(-c2ccccc2)c2cc(N)ccc2c2ccc(N)cc21`: the Potency was > 57 µM (inactive).

For `NCC[Se][Se]CCN`, the Potency is > 57 µM (inactive).

For `CCCC[C@H]1C(=O)N(c2ccccc2)N(c2ccc(O)cc2)C1=O`, the Potency is > 57 µM (inactive).

As for `FC(F)(F)c1ccccc1-c1cc(NCc2ccccc2)ncn1`, the Potency is > 57 µM (inactive).

For `O=C(Nc1cccc(F)c1)N1CC2(CCN(C(=O)c3cnccn3)CC2)C1`, the Potency is > 57 µM (inactive).

For `COCCn1c(=O)c(CCc2ccccc2)nc2cncnc21`, the Potency was > 57 µM (inactive).

Consider `O=C(c1cnccn1)N1CCC2(CCCN(Cc3ccccc3)C2)CC1`, for which the Potency is > 57 µM (inactive).

As for `COc1ccc(-c2nc3cnc(Oc4ccccc4)nc3n(Cc3cccs3)c2=O)cc1`, the Potency was > 57 µM (inactive).

Take `COCCn1c(=O)c(-c2cccs2)nc2cncnc21`: the Potency is > 57 µM (inactive).

For the compound `Cc1noc(C)c1-c1nccc(N2CCOCC2)n1`, the Potency is > 57 µM (inactive).

As for `O=C(c1cc(C(F)(F)F)cc(C(F)(F)F)c1)N1CCC2(CCCN(c3ccccn3)C2)CC1`, the Potency was > 57 µM (inactive).

Turning to `C/C=C1\C(=O)C[C@@H]2[C@@H]3CCC4=CC(=O)CC[C@@]4(C)[C@H]3CC[C@@]12C`, the Potency was > 57 µM (inactive).
